81 compounds from paper PMC4336329 (PLoS ONE, 2015) can be followed below.

Structures are written as SMILES. About 14,000 (4.5%) of roughly 310,000 compounds showed an effect of 50% or more. Effects have a minus sign here. What follows is part of a selection rich in strong results, with near analogues and random picks from the rest.
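Further: peak tail current of the secondary pulse compared with the same well before compound.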

The target in this assay is human ether-à-go-go-related gene (hERG) potassium channel (human, UniProt Q12809). Description: primary screen, population patch clamp on CHO cells stably expressing hERG; higher = less effect of the substance.
Sequence of human ether-à-go-go-related gene (hERG) potassium channel (Q12809 whole entry, looked up): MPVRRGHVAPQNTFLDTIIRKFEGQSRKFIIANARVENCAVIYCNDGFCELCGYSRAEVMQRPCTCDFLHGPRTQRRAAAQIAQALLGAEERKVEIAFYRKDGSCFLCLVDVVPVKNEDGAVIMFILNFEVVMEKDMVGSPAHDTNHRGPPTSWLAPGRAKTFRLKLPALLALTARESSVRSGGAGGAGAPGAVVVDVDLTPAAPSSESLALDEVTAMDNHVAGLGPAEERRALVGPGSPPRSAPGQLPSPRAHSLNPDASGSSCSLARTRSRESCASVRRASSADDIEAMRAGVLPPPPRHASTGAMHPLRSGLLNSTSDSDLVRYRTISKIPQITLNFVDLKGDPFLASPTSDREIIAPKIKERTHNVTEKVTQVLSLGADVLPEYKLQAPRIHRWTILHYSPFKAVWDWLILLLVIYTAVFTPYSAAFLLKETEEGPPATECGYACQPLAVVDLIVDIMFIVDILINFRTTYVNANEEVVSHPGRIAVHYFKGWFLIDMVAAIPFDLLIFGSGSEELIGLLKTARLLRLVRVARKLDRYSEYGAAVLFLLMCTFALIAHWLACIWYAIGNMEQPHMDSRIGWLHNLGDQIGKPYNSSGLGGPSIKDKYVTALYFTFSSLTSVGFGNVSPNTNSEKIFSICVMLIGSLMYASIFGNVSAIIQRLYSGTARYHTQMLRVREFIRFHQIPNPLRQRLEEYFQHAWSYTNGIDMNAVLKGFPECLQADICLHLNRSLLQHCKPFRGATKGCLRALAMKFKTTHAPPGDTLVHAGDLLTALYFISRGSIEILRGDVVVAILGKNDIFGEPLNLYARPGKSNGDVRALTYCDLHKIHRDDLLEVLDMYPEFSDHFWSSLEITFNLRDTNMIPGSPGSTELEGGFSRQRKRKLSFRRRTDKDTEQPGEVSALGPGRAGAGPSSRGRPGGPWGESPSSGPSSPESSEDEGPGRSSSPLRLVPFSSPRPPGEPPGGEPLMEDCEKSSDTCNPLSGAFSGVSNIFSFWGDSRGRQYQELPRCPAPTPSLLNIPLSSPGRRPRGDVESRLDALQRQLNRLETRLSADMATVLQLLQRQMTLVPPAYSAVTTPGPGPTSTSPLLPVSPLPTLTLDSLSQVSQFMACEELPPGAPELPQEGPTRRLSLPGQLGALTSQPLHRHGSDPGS
On to `C[C@H](NC(=O)c1ccco1)C(=O)N1CCCC1`, for which the “hERG current change (%, negative = inhibition) at 10uM” value turned out to be 21.7%.
`Cn1c(=O)c2c(ncn2CC(=O)Nc2ccc3c(c2)OCO3)n(C)c1=O`: the “hERG current change (%, negative = inhibition) at 10uM” value is 3.43%.
The value for `O=C(COc1ccccc1Br)N1CCN(C(=O)c2ccco2)CC1` was -31.3%; that for `CC(CN1CCCCC1)c1ccccc1.O=C(O)C(=O)O` (stereo not drawn) was 13.1%.
Next, `O=C(Nn1c(COc2ccccc2)nc2ccccc2c1=O)C(Cl)(Cl)Cl`: 9.26%; `Cc1cc(C)cc(OCC(=O)OCC(=O)NCc2ccco2)c1`: 4.8%.
For the compound `O=c1c2ccccc2nc(-c2ccc(Cl)cc2)n1C1CCS(=O)(=O)C1` (stereo not drawn), the “hERG current change (%, negative = inhibition) at 10uM” value is on record as -2.23%.
Next, `O=C(CCCN1C(=O)c2ccccc2C1=O)NCCc1ccc(OC(F)F)cc1`: -65.3%; `Cc1ccc(N2C(=O)C(NC(=O)c3ccccc3F)(C(F)(F)F)C3=C2CC(C)(C)CC3=O)cc1` (stereo not drawn): 6.43%.
Take `CC(C)[C@H](NC(=O)OCc1ccccc1)C(=O)OCC(=O)Nc1ccc(N2CCOCC2)cc1`: the “hERG current change (%, negative = inhibition) at 10uM” value is -15.1%.
As for `Cn1nc(-c2ccc(C(=O)O)cc2)c2ccccc2c1=O`, the “hERG current change (%, negative = inhibition) at 10uM” value is given as 11.6%.
Next, `COc1ccc(CNC(=O)C2CC(c3ccccc3[N+](=O)[O-])=NO2)cc1` (stereo not drawn): -27.7%; `CCN1CCN(C2=C(NS(=O)(=O)c3ccc(C)cc3)C(=O)c3ccccc3C2=O)CC1`: -57.1%.
Next, `COc1ccc(CNC(=O)C2COc3ccccc3O2)c(OC)c1` (stereo not drawn): -26.4%; `O=c1cc(CSc2ccc(Cl)cc2)nc(-c2ccccn2)[nH]1`: -0.0469%; `O=C(CSc1nnc2c(Cl)cc(C(F)(F)F)cn12)NCc1ccc(F)cc1`: -4.27%.
The value for `N#Cc1nc(COc2ccccc2)oc1NCCCn1ccnc1` was -50%; that for `O=C(NCc1cccnc1)C1CCCN(S(=O)(=O)c2ccc(Cl)cc2)C1` (stereo not drawn) was -26.9%; that for `COc1ccc(Cl)cc1N(CC(=O)NC1CC1)S(=O)(=O)c1ccc(C)c([N+](=O)[O-])c1` was 11.9%.
For `O=C(CN1CCN(C(=O)C2CCC2)CC1)Nc1ccc(F)cc1`, the “hERG current change (%, negative = inhibition) at 10uM” value was -69.9%.
The value for `COc1cc(CNCc2ccc(SC)cc2)cc(OC)c1` was -14.9%; that for `Cc1ccccc1C(=O)Nc1ccnn1C1CCN(CC2CC=CCC2)CC1` (stereo not drawn) was -72.6%.
As to `COc1ccc(CCNC(=S)NC2CCN(Cc3ccccc3)CC2)cc1`, the “hERG current change (%, negative = inhibition) at 10uM” value was -36.9%.
Next, `CN(C(=O)CSc1nnc(-c2ccccc2)o1)c1c(N)n(Cc2ccccc2)c(=O)[nH]c1=O`: 12%; `Cl.OC(CN1C2=NCCCN2c2ccccc21)c1ccc(Br)cc1` (stereo not drawn): -83.9%; `CCOC(=O)C1(CC2CCCCO2)CCN(C(=O)Nc2ccc3c(c2)OCO3)CC1` (stereo not drawn): 15.9%.
Next, `O=C1Nc2ccc(S(=O)(=O)NCc3ccco3)c3cccc1c23`: -16.2%; `Cc1noc2ncnc(Sc3ccc(Br)cc3)c12`: -50.8%.
Next, `CC(c1ccccc1)C1CC(=O)N(Cc2ccco2)C1=O` (stereo not drawn): 25.9%; `COc1cc(NC(=O)CSc2nc(=O)n(CCN3CCOCC3)c3c2CCCC3)cc(OC)c1`: -23.3%; `O=C(NCC(c1ccco1)N1CCCCC1)c1ccc(NS(=O)(=O)c2ccc(F)cc2)cc1` (stereo not drawn): -13%.
Regarding `O=C(Cn1cc([N+](=O)[O-])cn1)Nc1nc2ccccc2s1`, the “hERG current change (%, negative = inhibition) at 10uM” value was -74.6%.
`Cc1oc(-c2cccc(Cl)c2)nc1CN1CCC(C(=O)NC2CC2)CC1`: the “hERG current change (%, negative = inhibition) at 10uM” value was 16.2%.
The value for `COCC(=O)N1CCCC(C(=O)c2ccc(Oc3ccccc3)cc2)C1` (stereo not drawn) was -34.1%; that for `COc1ccc(-c2ccc(N(C)C)cc2)cc1[C@H]1[C@H]2C=CC[C@@H](C)[C@@H]2C(=O)N1Cc1ccccc1` was 10.1%.
The value for `O=C(CN1CCN(S(=O)(=O)c2ccccc2)CC1)Nc1ccccc1C(=O)c1ccccc1` was -19.4%.
Next, `C/C(=N/NC(=O)c1ccn(C)n1)c1ccncc1`: 13.2%.
`Cc1ccccc1C(=O)N1CCN=C1SCc1ccc([N+](=O)[O-])cc1`: the “hERG current change (%, negative = inhibition) at 10uM” value is -63.6%.
`CC(C(=O)Nc1cccc(S(=O)(=O)N2CCOCC2)c1)N1CCN(C/C=C/c2ccccc2)CC1` (stereo not drawn): the “hERG current change (%, negative = inhibition) at 10uM” value is on record as -75%.
The value for `COc1ccc(CCN2CC(C(=O)NCCCn3nc(C)cc3C)CCC2=O)cc1` (stereo not drawn) was -23.3%; that for `CN(C)S(=O)(=O)c1cccc(NC(=O)Cn2cc(C(F)(F)F)cc(Cl)c2=O)c1` was 3.98%.
The value for `O=C(O)c1ccc(NS(=O)(=O)c2cc(Cl)sc2Cl)cc1` was 21.3%; that for `Cc1cccc2cc3c(N)c(C#N)sc3nc12` was 21.5%.
The value for `CC1CC(C)CN(CCCNC(=O)Cn2cccc2C(=O)c2ccccc2)C1` (stereo not drawn) was -63.1%.
For the compound `COC(=O)c1ccccc1C(=O)N1CCCC(CCC(=O)NCc2ccc(F)c(F)c2)C1` (stereo not drawn), the “hERG current change (%, negative = inhibition) at 10uM” value is on record as -10.1%.
The value for `COC(=O)c1cccc(NC(=O)CC2C(=O)NCCN2C(=O)Nc2cc(C)cc(C)c2)c1` (stereo not drawn) was 11%; that for `CCOc1cc(/C=N/n2c(COc3ccccc3)n[nH]c2=S)ccc1O` was 24.4%.
For `O=C(Cn1ncc2c3ccccc3n(Cc3ccccc3)c2c1=O)NC1CCCC1`, the “hERG current change (%, negative = inhibition) at 10uM” value stood at 10.1%.
Next, `CCOC(=O)C1CCCN(Cc2nc(N)nc(Nc3ccccc3OC)n2)C1` (stereo not drawn): -70.8%; `Cn1c(=O)c2c(nc(CN3CCN(C(=O)c4ccco4)CC3)n2Cc2cccc(Cl)c2)n(C)c1=O`: -60.1%; `O=C(CSc1nc(-c2ccccc2)cs1)NCc1ccco1`: -14.9%.
Next, `O=C(CN1CCN(CC(=O)Nc2cccc(F)c2)CC1)Nc1ccc(-c2ccccc2)cc1`: -28.6%.
Next, `COCCCN(C(C)=O)c1nc(-c2ccc(OC)cc2)cs1`: -16.5%; `CCOC(=O)c1ccc(NC(=O)NS(=O)(=O)c2ccc(C)cc2)cc1`: 10.9%.
As for `CCn1nc(C)c(CNC(=O)CC2C(=O)NCCN2Cc2ccc(C)o2)c1C` (stereo not drawn), the “hERG current change (%, negative = inhibition) at 10uM” value is listed as -68.4%.
The value for `CCOCCCNC(=O)c1ccc(NC(=O)C2=CSCCO2)cc1` was 15.4%; that for `COc1ccccc1C1SCCN1C(=O)c1ccc([N+](=O)[O-])cc1` (stereo not drawn) was -38.7%.
Take `CC1=CC(=O)OC1Cc1ccncc1` (stereo not drawn): the “hERG current change (%, negative = inhibition) at 10uM” value is 11.3%.
For the compound `c1ccc(CC2CCN(c3nnnn3-c3ccccc3)CC2)cc1`, the “hERG current change (%, negative = inhibition) at 10uM” value was -13.1%.
For the compound `O=S(=O)(Nc1nc2ccccc2nc1NCC1CCCO1)c1ccc(F)cc1` (stereo not drawn), the “hERG current change (%, negative = inhibition) at 10uM” value is reported as -1.06%.
Next, `Cn1c(=O)c2c(nc(CN3CCCCC3)n2CCCc2ccccc2)n(C)c1=O`: -29.1%.
Next, `COCCNC(=O)C1CCN(C(=O)C2CC(=O)N(c3ccc(C)cc3)C2)CC1` (stereo not drawn): 7.39%; `O=C1N(Cc2cccnc2)C[C@@H]2C[C@@H](c3ccc4nonc4c3)N3CCC[C@@]123`: -59.1%; `Cc1cc(C)c(OCCN2CCCC2)c(Cl)c1`: -42.1%.
Next, `CCN(CC)c1ccc(NC(=O)CN2CCN(CC(=O)Nc3ccc(F)cc3)CC2)cc1`: -76.4%; `Cc1ccc(C)c(NC(=O)COC(=O)Cn2c(C)csc2=O)c1`: 6.84%; `CCOC(=O)C1C(C)N=C2SCC(=O)N2C1c1cccc(Br)c1` (stereo not drawn): -12.6%.
On to `CCc1c(C)nc2cc(-c3cc(OC)cc(OC)c3)nn2c1N1CCCC1`, for which the “hERG current change (%, negative = inhibition) at 10uM” value was -2.11%.
The value for `Cc1c(Br)c([N+](=O)[O-])nn1CC(=O)N1CCN(Cc2ccccc2)CC1` was -56.4%; that for `COc1ccc(N(CC(=O)N/N=C/c2cccnc2)S(=O)(=O)c2ccc(C)cc2)cc1OC` was -14.2%; that for `Cc1cccc(C2(c3cccc(C)c3)CC2C(=O)NCC2CCCO2)c1` (stereo not drawn) was -6.94%.
Next, `CC(=O)Nc1ccc(S(=O)(=O)NCCc2ccc(F)cc2)cc1`: -10.7%.
With `CCC1CCCCN1CCCNC(=O)CCNC(=O)Cn1cnc2ccccc2c1=O` (stereo not drawn), the “hERG current change (%, negative = inhibition) at 10uM” value was found to be -0.683%.
Next, `COc1ccc(CN2CCN(CC=C(C)C)C(CCO)C2)cc1Cn1cccn1` (stereo not drawn): -31.2%.
For the compound `C=CCn1c(SCC(=O)N2CCN(c3ccccc3)CC2)nnc1-c1ccco1`, the “hERG current change (%, negative = inhibition) at 10uM” value was -25.7%.
Next, `Fc1ccc(-[n+]2nc(Nc3ccccc3)sc2-c2c(Cl)cccc2Cl)cc1.[Cl-]`: -64%; `CC1CN(c2ccc([N+](=O)[O-])cc2F)CCN1C(=O)c1ccco1` (stereo not drawn): -62%.
The value for `CC(C)(C)n1nnnc1C(c1cccnc1)N1CCN(C(=O)c2ccco2)CC1` (stereo not drawn) was -15.1%; that for `CCOC(=O)c1ccc(NC(=S)N2CCSC2c2ccc(Br)cc2)cc1` (stereo not drawn) was 5.4%.
The value for `CC1CCCC(C)N1S(=O)(=O)c1ccc(NC(=O)c2ccccc2C(=O)N2CCOCC2)cc1` (stereo not drawn) was -3.57%; that for `CNCCc1c[nH]c2ccc(O)cc12.O=C(O)C(=O)O` was 17.7%.
